# Laboratory results: PubChem BioAssay AID463173 (ICCB-Longwood Screening Facility, Harvard Medical School, 2010)
# Hit rate of the full screen: of about 52,000 compounds, about 4,300 (8.3%) were called active. For the sample, actives were picked, then their nearest neighbours and some compounds at random. Unmarked numbers belong to inactive results. No stated cut-off is given here; in the data, active means survival mostly below about 52% (no sharp cut-off); inactive means mostly above about 56%.
# Test system: DeltatarO mutant
# Assay: growth inhibition of S. aureus wild type versus tarO mutant, primary screen, teichoic acid synthesis inhibitors, RN4220, OD600 (AID 463173)
# Conditions: OD600, 18 h, hits give low values, screened at 18.75 µg/mL (by protocol)
row,Compound,survival
1,COc1ccccc1-c1noc(-c2ccc(NCc3ccccc3)c([N+](=O)[O-])c2)n1,35% (active)
2,Cc1cc(C)c2c(CC(=O)Nc3ccc(S(=O)(=O)N4CCCCC4)cc3)coc2c1,76%
3,COc1ccc(OCC(=O)N(Cc2ccc(C)o2)C2CCS(=O)(=O)C2)cc1 (configuration not stated),85%
4,COc1ccc(NC(=O)CN2C(=O)CCn3nc(-c4cccn4C)cc32)cc1Cl,83%
5,COc1ccc(Cn2ccnc2SCC(=O)NCc2ccco2)cc1,75%
6,CCc1c(C)c2ccc(O)c(CN3CCN(c4ccccc4)CC3)c2oc1=O,56% (active)
7,CCC(C(=O)Nc1cccc(C#N)c1)n1nc(-c2ccccc2)ccc1=O (configuration not stated),40% (active)
8,Nc1c(-c2nc(-c3ccc(Cl)cc3)cs2)c2ccccn2c1C(=O)c1ccc2c(c1)OCO2,101%
9,C=CCN(C(=O)c1ccc2c(c1)nnn2C)c1ccccc1,97%
10,O=C(Nc1cccc(Cl)c1)C(Cc1ccccc1)n1cccc1 (configuration not stated),11% (active)
11,CCN(C(=O)c1cn(CC)c(=O)c2cc(OC)c(OC)cc12)c1ccc(C)c(C)c1,169%
12,O=C(CN1C(=O)C(c2ccc(F)cc2)=NC12CCCCCC2)Nc1ccccc1Cl,84%
13,CCN(CC)C(=O)CSc1nc(-c2ccccc2F)nc2c1Cc1c(CO)cnc(C)c1O2,101%
14,Cc1ccc(C)c2c(N)c3c(nc12)CCCCC3,96%
15,CCOC(=O)c1[nH]c2ccccc2c1NC(=O)c1ccc(Br)cc1,95%
16,CC1CN(C(=O)CCC(=O)NCc2ccc(F)cc2)c2cc(Cl)ccc2O1 (configuration not stated),80%
17,Cc1ccc(CCNC(=O)Cn2ncc3c([nH]c4ccc(C)cc43)c2=O)cc1,119%
18,CC(C)(C)c1cc(C(C)(C)C)c2oc(=O)c(-c3nc4ccccc4[nH]3)cc2c1,69%
19,Cc1nc2c(-c3ccccc3)c(C)[nH]n2c(=O)c1Cc1ccc(Br)cc1,7% (active)
20,CCOC(=O)c1ccc(NS(=O)(=O)c2cn(C)c(C)n2)cc1,69%
21,CC(=O)Nc1c(C)nn(-c2ccccc2)c1N1CCC(C(=O)NCc2cccc(Cl)c2)CC1,84%
22,CCNC(=O)C1CN(S(=O)(=O)c2ccccc2)CCN1S(=O)(=O)c1ccccc1 (configuration not stated),75%
23,NC(=O)C1CCN(C(=O)c2cc(-c3ccccc3)on2)CC1,98%

row,Compound,survival
1,CCN1CCN(c2ccc(NS(=O)(=O)c3c(C)nc4sccn4c3=O)cc2Cl)CC1,108%
2,CC1CCN(S(=O)(=O)c2ccc3c(c2)oc(=O)n3CC(=O)NCc2ccc(F)cc2)CC1,111%
3,O=C(Cn1c(=O)n2nc(-c3cccc(F)c3)nc2c2ccccc21)N1CCN(c2ccccc2F)CC1,116%
4,O=C1c2oc3ccccc3c(=O)c2C(c2cccc(O)c2)N1Cc1ccc(F)cc1 (configuration not stated),77%
5,CCOc1ccc(S(=O)(=O)NCCc2sc(-c3ccc(C)cc3)nc2C)cc1,102%
6,COCC[N+]1(C)CCCCC1,84%
7,O=C(C1CCN(S(=O)(=O)c2cccs2)CC1)N1CCN(c2cccc(Cl)c2)CC1,64%
8,Cc1cc(C)c2c(=O)c3c(oc2c1)C(=O)N(CCCOC(C)C)C3c1ccccc1F (configuration not stated),67%
9,COc1ccc(N2CCOCC2)cc1,89%
10,CCCCCOc1ccc(Cn2c(=O)oc3ccc(C)cc32)cc1OC,4% (active)
11,CC1=C(C(=O)NCc2cccc(F)c2)C2(CCCCC2)OC1=O,37% (active)
12,O=C(c1ccc2c(c1)N(Cc1ccc(F)cc1)C(=O)c1ccccc1S2(=O)=O)N1CCC(Cc2ccccc2)CC1,72%
13,CCCNC(=O)N1[C@H](c2cccs2)[C@@H](C)C(=O)[C@@H](C)[C@@H]1c1cccs1,107%
14,CCCOc1ccc(CNC(=O)c2cc3oc4ccccc4c3n2C)cc1,73%
15,CCn1cc(S(=O)(=O)c2ccccc2)c(=O)c2cc(F)c(N3CCCC3)cc21,107%
16,COc1ccc(-c2nc(CSCC(=O)N3CCN(c4ccc(OC)cc4)CC3)c(C)o2)cc1,77%
17,COc1ccc(NC(=O)C2CCN(S(=O)(=O)c3c(C)noc3/C=C/c3ccc(C)cc3)CC2)cc1Cl,82%
18,CCc1cccc(-n2c(C)nc3c(cnn3-c3ccc(Cl)cc3)c2=O)c1,-1% (active)
19,CC(=O)N1c2c(cc(Br)cc2S(=O)(=O)Nc2ccccc2C)CC1C (configuration not stated),68%
20,CC(=O)c1cc2c(cc1N/C(=N/S(=O)(=O)c1ccc(C)cc1)c1ccc(F)cc1)OCO2,83%
21,CCC(c1nnnn1CCOC)N1CCN(c2nc3ccccc3s2)CC1 (configuration not stated),87%
22,Cc1cc(Nc2cccc(O)c2)c2cccc(Br)c2n1,61% (active)
23,CCOc1cc2sc(N3CCC(C(=O)Nc4ccc(CC)cc4)CC3)nc2cc1Br,86%

row,Compound,survival
1,Cc1cc(SCC(=O)NCc2ccccc2Cl)nc(=O)[nH]1,96%
2,COc1ccc(NC(=O)c2c(C)oc3ccc(O)c(CN4CCCC4)c23)cc1Cl,80%
3,N#Cc1ccccc1NC(=O)C(=O)NCC(c1ccc2c(c1)OCO2)N1CCOCC1 (configuration not stated),71%
4,CCOC(=O)c1ccccc1NC(=O)c1sc2ccccc2c1Cl,36% (active)
5,O=C(Cn1ncc2c3ccccc3n(Cc3ccccc3F)c2c1=O)N1CCCCC1,120%
6,COc1ccc(-n2cc(C(=O)NCCc3ccc(C)cc3)c3ccccc3c2=O)cc1,53%
7,COc1ccc2oc(=O)c(-c3cn4c(n3)sc3cc(F)ccc34)cc2c1,76%
8,CCNC(=O)c1ccc2nc(Cc3ccccc3)oc2c1,101%
9,CCOC(=O)c1c(C)[nH]c(C)c1S(=O)(=O)NCC(=O)Nc1cc(C)ccc1OC,60%
10,COc1cccc(CNS(=O)(=O)c2cnc(N)nc2)c1,64%
11,CCN1CCN(Cc2c(O)ccc3c(=O)c(Oc4ccccc4Cl)c(C(F)(F)F)oc23)CC1,90%
12,COc1ccc(Cl)cc1NC(=O)CSc1nc(-c2cccs2)cc(C(F)(F)F)n1,35% (active)
13,COc1cc(C(=O)N2CCN(c3ccc(Nc4ccccc4)nn3)CC2)cc(OC)c1OC,80%
14,Cc1ccc2c(CNCCc3ccc(Cl)cc3)c(C(=O)O)n(Cc3ccc(F)cc3)c2c1,8% (active)
15,Cc1ccc(NS(=O)(=O)c2ccc3c(c2)CC(=O)N3)cc1Cl,47% (active)
16,O=C(CSc1oc(-c2ccco2)nc1S(=O)(=O)c1ccc(Br)cc1)c1ccccc1,47% (active)
17,COc1ccc(NC(=O)c2c(NCc3cccs3)sc3c2CCCCC3)c(OC)c1,69%
18,Cc1ccc2nc(-c3cccc(NC(=O)c4cccc5ccccc45)c3)oc2c1,50%
19,Cc1ccc(-c2nnc(Nc3cccc(Cl)c3)c3ccccc23)cc1S(=O)(=O)N1CCN(C)CC1,87%
20,Cc1ccc(Cl)cc1NC(=O)C(C)n1nnc2sc(-c3ccccc3)cc2c1=O (configuration not stated),59%
21,CCc1ccc(NC(=O)CSC2=Nc3ccccc3C3=NC(CC(=O)NCc4ccc5c(c4)OCO5)C(=O)N23)cc1 (configuration not stated),107%
22,CCOCCCNC(=O)C(Cc1ccccc1)NS(=O)(=O)c1ccc2c(c1)c(=O)n(C)c(=O)n2C (configuration not stated),88%
23,O=C(Nc1cc(F)ccc1F)c1ccc(CN2CC(=O)N3CCCCC3C2=O)cc1 (configuration not stated),92%

row,Compound,survival
1,CC(C)C1C(=O)Nc2ccc(S(=O)(=O)NCCc3ccc(Cl)cc3)cc21 (configuration not stated),77%
2,CCCN(CCC)c1cc(C)nc2nc(-c3ccc(Cl)cc3)nn12,52%
3,O=C(Cn1c(=O)ccc2cc(S(=O)(=O)N3CCCC3)ccc21)Nc1ccccc1,57%
4,Cn1c(=O)oc2cc(S(=O)(=O)NC(Cc3ccccc3)C(=O)NCc3ccccc3Cl)ccc21 (configuration not stated),110%
5,CCOc1ccc(N2CC(c3nc4ccccc4n3CCOc3ccccc3)CC2=O)cc1 (configuration not stated),33% (active)
6,Cc1oc(-c2ccccc2F)nc1CS(=O)(=O)CC(=O)N1CCN(c2cccc(C(F)(F)F)c2)CC1,78%
7,Fc1ccccc1N1CCN(c2ncc3c(n2)CCN(Cc2ccc(Br)s2)C3)CC1,66%
8,COc1cccc(C2Nc3ccccc3-c3nnc(SCc4ccccc4)nc3O2)c1OC (configuration not stated),140%
9,COc1ccc(-c2c(C)c3cc(OC(=O)N4CCOCC4)ccc3oc2=O)cc1OC,47% (active)
10,Cc1ccc(C(=O)Nc2c(C)nc3ccccn3c2=O)cc1C,69%
11,Cc1ccc(NC(=O)Cc2coc3c(C)c(C)ccc23)c(C)c1,96%
12,Cc1ccc(Cl)cc1NC(=O)c1cc(-c2ccc3c(c2)OCCO3)on1,34% (active)
13,Cc1ccc(NC(=O)C(C)Sc2nc(=O)cc(N)n2-c2cccc(C)c2)cc1 (configuration not stated),59%
14,CCc1c(CN2CCN(c3ccc(F)cc3)CC2)csc1C,38% (active)
15,Oc1cccc(-c2nc(-c3cccs3)c(-c3cccs3)[nH]2)c1,4% (active)
16,Cc1ccccc1C1=CCN(c2ncc(NC(=O)c3ccc(Cl)cc3)cc2C(=O)O)CC1,95%
17,O=C(CC1N=C2c3ccccc3N=C(SCc3ccc(F)cc3)N2C1=O)NCCc1ccccc1 (configuration not stated),85%
18,CCC(CC)C(=O)Nc1nnc(S(=O)(=O)N2c3ccccc3CC2C)s1 (configuration not stated),61%
19,COCCCNC(=O)c1cc(-c2ccc(OC)cc2)nc2n[nH]c(-c3ccc(Cl)cc3)c12,73%
20,Cc1cccn2c(=O)c3cc(C#N)c(=O)n(-c4nnc(SCc5ccccc5F)s4)c3nc12,70%
21,Cc1ccc(Nc2c(-c3cc(Br)ccc3F)nc3cc(C)ccn23)cc1,32% (active)
22,CCN(c1ccccc1)S(=O)(=O)c1ccc2[nH]cc(C(=O)NC3CCCCC3)c(=O)c2c1,82%
23,CCN(Cc1ccccc1)C(=O)c1cc2c(s1)-c1c(C)cccc1OC2,55% (active)
